# Reference: PubChem BioAssay (NCI)
# Several values for one entry are separate records, joined by “and”; a condition that tells them apart may be missing. Identical values can stand only once. This is part of a sample that, as a whole, favours compounds with a hit. Of some 83,000 tested, about 20% had one in any assay.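 Compound tested at a single concentration for 48 hours in 96-well plates; a percent growth value below 10 was scored as active.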 Unmarked numbers belong to inactive results. Activity calls are given as the source filed them.
# Test system: MDA-MB-468 breast
# Test: NCI-60 one-dose screen, 48 h (100 = growth as untreated, 0 = no growth, -100 = all killed)
# Details: 10 µM unless noted
row,SMILES,growth
1,COc1ccc(-n2c(SCc3cc(OC)c(OC)c(OC)c3)nc3ccc(C)cc3c2=O)cc1,46.8%
2,N#C/C(=C/c1ccc([N+](=O)[O-])cc1)n1nnc2cc(F)c(F)cc21,19.8%
3,O=S(=O)(NCCCNc1nccc(-c2c(-c3ccccc3)nc3sccn23)n1)c1ccc(F)cc1,35.5%
4,COCCOc1cc2ncnc(N3CCN(c4cc(S(C)(=O)=O)c(C)cc4Cl)CC3)c2cc1OCCOC,90.2%
5,CCN1CCN(c2ccc(Nc3ncnc4c3nnn4CCc3cc(OC)cc(OC)c3)cc2)CC1,76.1%
6,Oc1nc(NCCc2ccccc2)sc1/C=C1\C=Nc2ncccc21,-2.06% (active) and -14.5% (active)
7,NS(=O)(=O)c1ccc(CCN2C(=O)c3cc(Cl)c(Cl)cc3C2=O)cc1,119%
8,COc1cc(/C=N/Nc2ccccc2F)cc(OC)c1OC,97%
9,O=c1c2ccccc2sc2c(N3CCCC3)nc3ccccc3c12,98.6%
10,O=S(=O)(Oc1ccc(-c2nnc(Nc3ccccc3)s2)cc1)C(F)(F)C(F)(F)C(F)(F)C(F)(F)C(F)(F)C(F)(F)F,99.8%
11,CCc1ccccc1NC(=O)/C(C#N)=C/c1ccc(OC)cc1,108%
12,CCN(CC)CCC(CNc1c(C)cnc2cc(Cl)ccc12)c1ccc(Cl)cc1 (stereo unspecified),19.3%
13,CC1(C)CC2=C3C=C[C@@H]4[C@@]5(C)CCC(=O)C(C)(C)[C@@H]5CC[C@@]4(C)[C@]3(C)CC[C@@]2(C(=O)O)C[C@H]1O,40.3%
14,C=CCn1c(CN2CCN(c3cc4c(cc3F)c(=O)c(C(=O)O)cn4C3CC3)CC2)n[nH]c1=S,105%
15,O=C(Nc1ccc(N=Nc2ccccc2)cc1)c1cccc2ccccc12,41.9%
16,COC(=O)[C@]12CC[C@@H](C)[C@H](C)[C@@H]1C1=CC[C@@H]3[C@@]4(C)C(C=O)=C[C@@](C)(COS(C)(=O)=O)C4=CC[C@@]3(C)[C@]1(C)CC2,-59.8% (active)
17,Cc1ccc(-c2nc([P+](c3ccccc3)(c3ccccc3)c3ccccc3)c(Nc3ccccc3)o2)cc1,-41.8% (active)
18,CN(C)c1ccc(-c2ccc(-c3ccc(C(=N)N)c(F)c3)s2)cc1,-83.6% (active)

row,SMILES,growth
1,Nc1ccc2ccc(N)cc2c1,75.8%
2,Cc1ccc(S(=O)(=O)N/N=C/c2cn(-c3ccc(F)cc3)nc2-c2ccc(S(C)(=O)=O)cc2)cc1,97%
3,COc1cc(C)cc2oc3oc(=O)c(C(=O)c4cc5cc(Br)ccc5o4)cc3c(=O)c12,107%
4,CC(Nc1ncnc2ccc(-c3cnc4cnccn34)cc12)c1ccccc1 (stereo unspecified),-21% (active)
5,CC(C)(C)c1ccc(Cn2c(-c3nonc3N)nc3ccccc32)cc1,47.6%
6,CCc1ccc(/C=C/c2ccc(O)c3ncccc23)[n+](C)c1,19.6%
7,COc1cc(C)c(C2C(C#N)=C(N)Oc3n[nH]c(-c4cccs4)c32)cc1C(C)C (stereo unspecified),101%
8,COc1ccc(C(C)=O)cc1S(=O)(=O)Nc1c(N)nc(SC)[nH]c1=O,97.6%
9,CCC(O)c1ccc(Br)cc1NC(=O)c1cccc(Cl)c1 (stereo unspecified),4.57% (active)
10,C/C=C(/C)C(=O)O[C@@H]1CC(C)(C)CC2C34OC(=O)[C@@]21CC[C@@]3(C)[C@]1(C)CCC2C(C)(C)C(=O)CC[C@]2(C)C1C[C@@H]4O (stereo partly specified),13.1%
11,Cn1c(/C=C(\C#N)c2cccc(C(F)(F)F)c2)nc2c(N3CCOCC3)nc(Cl)nc21,-40.3% (active)
12,CCC(=C(c1ccc(OCCN2CCCC2)cc1)c1ccc(OCCN2CCCC2)cc1)c1ccc(Cl)cc1,-53.5% (active)
13,COc1cccc(/C=C/C(=O)c2ccc(NC(=O)COc3cccc4cccnc34)cc2)c1,90.9%
14,O=C1NC(=O)C(c2ccccc2)(c2ccccc2)N1Cc1cn(-c2c3ccccc3nc3ccccc23)nn1,38.2%
15,COc1cc(-c2nn(-c3ccc(NC(=O)Nc4ccc(Cl)c(C(F)(F)F)c4)cc3)cc2-c2ccncc2)ccc1Cl,-13.2% (active)
16,CCOC(=O)Cc1csc2nc(-c3ccccc3)nn12,108%
17,CCN1CCN(CCOc2ccc(CNc3ccc4nc(CCC5CCCCC5)[nH]c4c3)cc2)CC1,35%
18,COc1cccc(-c2nn(-c3ccccc3)cc2-c2ccnc(NCCCNS(=O)(=O)c3ccccc3)c2)c1,8.98% (active)
